Gal4-VP16 FLuc: VP16 counterscreen qHTS for inhibitors of ROR gamma transcriptional activity; Drosophila S2 Gal4-VP16 UAS-luciferase, luminescence, 20 h; Potency, µM (series often up to 53.6 µM), inactives show at the top dose activity, negative = inhibition, hits mostly inhibitors; 310,000 compounds, 3.5% hits; AID 2546, 2010;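 further: Gal4-VP16 expression switched on by copper sulfate through the metallothionein promoter; potency means the concentration at half of the fitted maximal effect; on the % scale 0 is the no-effect control and ±100 the full control effect; nearly all actives have a fitted effect of over 50% in size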
Integrin act MD: qHTS for Activators of Integrin-Mediated Alleviation for Muscular Dystrophy; alpha7betagal myoblasts, beta-gal FDG fluorescence, 48 h; 350,000 compounds, 0.064% hits; Potency, µM (doses to about 38.3 µM), for inactives: top-dose activation, actives largely listed as activators;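 further: potency means the concentration at half of the fitted maximal effect; 100% = response of the positive control SU9516; nearly all actives have a fitted effect of over 60% in size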
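Alpha7betagal+/- myoblasts (passage 13) were plated 16-24 hr, then exposed to compounds (1:260 dilution of DMSO stock) for 48 hours at 37C. After MPER lysis, β-galactosidase reporter activity was read as FDG fluorescence (ex 480/em 540) after 30 minutes.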
ERG Ets-DNA blk: qHTS for Small Molecule Inhibitors of the ERG Ets/DNA interaction. AID 624246, 2012. fluorescence polarization, His-ERG Ets domain / labelled DNA. 370,000 compounds, 0.028% hits. Potency, µM (top dose mostly 76.9 µM), without a hit: top-dose FP activity, negative = inhibition, hits mostly inhibitors; active means well fitted inhibition curve with a large enough effect in the polarisation, with a control signal flat; inconclusive means small, poorly fitted or top-dose-only effect, or effect the other way, or a change in a side signal; inactive means no such curve, though single readings can be large or run the other way; the % refers to the polarisation;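 further: polarization taken with two DNA probes labelled with fluorescein and Texas red; potency means the concentration at half of the fitted maximal effect; % of control where 0% means no effect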
Target sequence (P11308 whole entry, looked up, the tested form may be a part): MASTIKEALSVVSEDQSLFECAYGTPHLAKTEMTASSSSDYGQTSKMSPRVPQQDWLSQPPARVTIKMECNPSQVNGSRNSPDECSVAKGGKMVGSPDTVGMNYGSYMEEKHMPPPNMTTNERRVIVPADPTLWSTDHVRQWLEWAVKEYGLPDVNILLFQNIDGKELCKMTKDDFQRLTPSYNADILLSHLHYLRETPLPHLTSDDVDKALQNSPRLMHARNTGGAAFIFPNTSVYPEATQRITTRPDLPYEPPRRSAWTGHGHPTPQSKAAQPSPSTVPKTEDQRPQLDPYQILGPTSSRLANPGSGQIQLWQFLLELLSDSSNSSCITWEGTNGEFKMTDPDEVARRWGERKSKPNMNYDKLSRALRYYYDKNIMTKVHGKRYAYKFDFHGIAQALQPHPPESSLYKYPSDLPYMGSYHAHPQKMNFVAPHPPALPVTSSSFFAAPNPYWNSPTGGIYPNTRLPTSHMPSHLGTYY
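His-tagged ERG Ets domain (1 uM in the protein solution; 300mM KCl, 50mM Tris-HCl, 1mM EDTA, 1mM DTT, pH 7.5) received compound, then a probe mix of 5 nM fluorescein-DNA and 100nM Texas-615-DNA. Fluorescence polarization was read for both dyes.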
RORg inh: qHTS for inhibitors of ROR gamma transcriptional activity | Potency, µM (top dose mostly 53.6 µM), inactives show at the top dose activity change, negative = inhibition, actives largely listed as inhibitors | Drosophila S2 Gal4-RORgamma UAS-luciferase reporter, 20 h | AID 2551, 2010 | 310,000 compounds, 5.4% hits | Nuclear receptor ROR-gamma (Mus musculus), P51450; further: potency means the concentration at half of the fitted maximal effect; on the % scale 0 is the no-effect control and ±100 the full control effect; nearly all actives have a fitted effect of over 60% in size
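Stably transfected Drosophila Schneider cells are the test system, with ROR gamma fused to Gal4 and luciferase under UAS control; luminescence is read after 20 hr of 700 uM copper sulfate induction at ambient temperature.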
Giardia kill: Small Molecules that selectively kill Giardia lamblia: qHTS. activity change, % at 7.66 µM, hits read low. Giardia lamblia trophozoite viability. 340,000 compounds, 0.15% hits. AID 540267, 2011; in the data active means activity change below about -80%; inconclusive means between about -30% and that limit;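 further: parasites exposed to compound for two days anaerobically before the ATP read; on the % scale 0 is the no-effect control and ±100 the full control effect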
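Luminescent ATP signal served as the viability read-out, measured 15-30 min after adding ATP detection reagent to trophozoites that had been incubated with compounds for 48 hrs at 37 deg C anaerobically at 100 cells/well.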
An asterisk follows results filed as active; ? = inconclusive; . = not tested or not shown; ! = a repeat was not active; [ ] = remark or other dose. This is one part of a sample in which hits are shown more often than they occur. Unless noted, the call rests on the fitted dose curve; in most records, active means well fitted curve in the direction sought with a large enough effect; inconclusive means small, poorly fitted or top-dose-only effect, or another doubt; inactive means no such curve, though single readings can be large; an effect the other way counts as inactive or inconclusive.

SMILES | Gal4-VP16 FLuc | Integrin act MD | ERG Ets-DNA blk | RORg inh | Giardia kill
COc1ccc(Cl)cc1/C=C/c1ccc2cccc(O)c2n1 | 0.79µM* | -67% | ? | 0.89µM* | 4
Oc1ccc(/C=C/c2cc(O)cc(O)c2)cc1 | 14µM*! | . | -4% | 2µM* | -24
C/C(=N\NC(=S)Nc1ccccc1C)C1Cc2ccccc2C(=O)O1 (centres undefined) | ? | 7% | 12% | 2.8µM* | 8
CCc1ccc(CNC(=O)C(CC)n2nc(C)c3c(C)n(-c4ccccc4)nc3c2=O)cc1 (centres undefined) | . | . | 8% | . | .
C#CCCCO/N=C1/C[C@@H](O)[C@@H](O)[C@@H]2[C@@H]3C(=O)N(Cc4ccc5c(c4)OCO5)C(=O)[C@H]3CC[C@H]12 | 5%[10 µM] | . | . | -1%[10 µM] | .
CC(=O)Nc1ccc(NC(=O)Cn2cnc3c(cnn3C(C)(C)C)c2=O)cc1 | . | -20% | -2% | -27%[0.365 µM] | -7
C/C(CC(=O)Nc1ccc(N(C)C)cc1)=N\NC(=O)c1ccc(C(C)(C)C)cc1 | 4µM* | 6% | 3% | ? | 19
CCN(CC)CCCNc1nc2ccccc2c2[nH]c3ccc(OC)cc3c12 | . | -6% | ? | . | -84*
O=C(CC(SCc1ccco1)c1ccc(O)cc1)c1cccs1 (centres undefined) | -14% | -28% | 2% | 0.89µM* | 1
CC(c1ccccc1)n1c(-c2ccc(C(C)(C)C)cc2)n[nH]c1=S (centres undefined) | 7.1µM* | -41% | 2% | 7.1µM* | -1
Cc1ccc(NS(=O)(=O)c2ccc(C(=O)N3CCN(c4ncccn4)CC3)cc2)cc1 | 1.3µM* | -48% | 6% | -45% | -12
COc1cc2c(cc1OC)C(C)N(C(=O)c1cc3c(=O)oc4ccc(C)cc4c3s1)CC2 (centres undefined) | -21% | -12% | -4% | 10µM* | -19
O=C(N/N=C/c1ccccc1)c1ccc(NC(=O)c2ccc(F)cc2)cc1 | 2% | 14% | -19% | -30% | 11
CCCc1ccc(-c2cc(C(=O)N/N=C/c3ccc([N+](=O)[O-])o3)c3ccccc3n2)cc1 | 8.9µM* | -51% | 0% | 7.1µM* | -94*
CCCc1cc(=O)n2[nH]c(C)c(-c3ccccc3)c2n1 | ? | -24% | -18% | 7.1µM* | 27
COCCCNC(=O)C(=O)NCC(c1ccc2c(c1)OCO2)N1CCOCC1 (centres undefined) | . | . | -2% | . | .
Cc1cc(N/N=C/c2ccc(N(C)C)cc2)nc(NCc2ccccc2)n1 | -3% | -76% | 0% | -28% | -10
CN(C)[C@H]1C(=O)C(C(=O)NCN2CCCC2)=C(O)[C@]2(O)C(=O)C3=C(O)c4c(O)cccc4[C@](C)(O)[C@H]3C[C@H]12 | -3% | . | . | 0%[10 µM] | .
C[C@H](NC(=O)c1nc[nH]c1C(=O)NC1CCN(C(=O)OC(C)(C)C)CC1)C(=O)OCc1ccccc1 | ? | -5% | -5% | 14µM* | 17
COc1ccc2cc(N=Cc3nc(-c4ccc(C)cc4)oc3O)cnc2c1 | 9% | -4% | 1% | -11% | 8
Cc1sc2nc(CN(C(=O)c3cccs3)C3CCCC3)[nH]c(=O)c2c1C | ? | 21% | -10% | 11µM* | 4
CCC1=NN(C(=O)c2ccc(Cl)cc2)C(O)(c2ccc(C)cc2)C1 (centres undefined) | 25µM* | 19% | -7% | 18µM* | -24
COc1ccc(-c2noc(CCC(=O)NC3CCCC3)n2)cc1 | -6% | -15% | 1% | 12% | ?
CN(C)C(=S)NC1CCS(=O)(=O)C1 (centres undefined) | -7% | -10% | 1% | -8% | 13
COc1ccc(C2CC(c3ccccc3)Nc3nc(NC(=O)c4ccco4)nn32)cc1 (centres undefined) | 7.1µM* | 5% | 12% | 6.3µM* | 3
SMILES | Gal4-VP16 FLuc | Integrin act MD | ERG Ets-DNA blk | RORg inh | Giardia kill
Fc1ccc(-n2c(-c3ccc4ccccc4n3)n[nH]c2=S)cc1Cl | -10% | 0% | 8% | ? | -16
COc1ccc(CCNC(=S)c2ccccc2)cc1OC | 16µM* | -14% | -10% | ? | 4
O=C(CCc1ccccc1)NC(=S)Nc1cccc(Br)c1 | ? | -3% | 1% | 11µM* | -16
COc1ccc(-n2cnc3cc([N+](=O)[O-])ccc32)cc1 | 26% | -11% | 0% | 12% | 1
Cc1nc2c([nH]1)C1(CCN(Cc3ccccc3)CC1)C(C#N)=C(N)O2 | -1% | 13µM* | 1% | -27% | -16
COc1cccc(Nc2ncc3nc(-c4cn(C)c5ccccc45)c(=O)n(CCC#N)c3n2)c1 | -2% | . | . | -9% | .
COc1cccc(NC(=O)C(C)C)c1 | . | 0% | -7% | . | 4
O=C(Nc1nnc(C2=COCCO2)o1)c1ccc(S(=O)(=O)N2CCCC2)cc1 | -7% | 19% | 16% | 17% | -6
COc1cccc(CNC(=O)N2CCc3c(sc4c3CCCC4)C2c2ccc(F)cc2)c1 (centres undefined) | . | . | 8% | . | .
O=C(COC(=O)c1cc2ccccc2oc1=O)Nc1ccc(F)cc1F | -1% | 4.5µM* | -7% | 4% | 10
COCC(=O)N(Cc1nc2sc(C)c(C)c2c(=O)[nH]1)C1CCCCC1 | 9% | 4% | -8% | -15% | 0
COc1ccc(C(O)c2nc3ccccc3s2)cc1 (centres undefined) | 3% | . | . | 27% | .
CC(=O)N1c2ccc(S(=O)(=O)N3CCC(C(=O)Nc4cccc(Cl)c4)CC3)cc2CC1C (centres undefined) | 11µM* | 14% | 2% | -31% | 6
COc1cc(CN(C)c2ccc(S(=O)(=O)N3CCCC3)cn2)ccc1OC(F)F | . | -16% | -4% | . | 0
CCOC(=O)Cc1csc(NC(=O)C(CC(C)C)NC(=O)C2CCCCC2)n1 (centres undefined) | 2%[10 µM] | 1% | 14% | -6% | -16
CCCOCC(C)O (centres undefined) | 1% | . | . | 1% | .
COC(=O)c1c(N)sc2c1CCN(c1ncc(C(F)(F)F)cc1Cl)C2 | ? | -33% | -1% | 1.6µM* | 17
CCOc1cc(C(=O)N/N=C/c2ccoc2)cc(OCC)c1OCC | 11% | 30% | 1% | 0% | -21
O=C(N/C(=C\c1ccccc1)C(=O)N1CCOCC1)c1ccccc1Cl | -11% | -23% | -1% | 13% | -1
Fc1cccc(/C=N/Nc2ccc3ccccc3n2)c1 | ? | 25% | -7% | 7.1µM* | 7
O=C(CCCn1c(=S)[nH]c2ccsc2c1=O)Nc1ccc2c(c1)OCCO2 | ? | -31% | 13% | 11µM* | 25
CC(C)n1c(/C=C/c2ccccc2)nc2ccccc21 | 16µM* | -12% | -4% | 13µM* | 1
COc1ccc2c(Sc3ccccc3)c(C(=O)NCc3cc(Br)ccc3OC)[nH]c2c1 | . | . | -1% | . | .
O=C(CN1c2ccccc2Sc2ccccc21)NNC(=S)Nc1ccc(Cl)cc1Cl | ? | 4% | -3% | 13µM* | 2
CCC(C)NC(=O)c1c(C)oc2nc(C)nc(N3CCOCC3)c12 (centres undefined) | . | . | 0% | . | .
O=C(Nc1cc(C(F)(F)F)ccc1Cl)C(Sc1nnc(-c2cccs2)o1)c1ccccc1 (centres undefined) | ? | -8% | 0% | 11µM* | -1
Cc1ccccc1OCCn1cc(C(=S)N2CCCC2)c2ccccc21 | . | -51% | 6% | . | -15
CCc1nnc(NC(=O)c2ccc(Cl)c(S(=O)(=O)N3CCc4ccccc43)c2)s1 | ? | -24% | -3% | 20µM* | 6

Assay outcomes from PubChem BioAssay.
